Marburg entry inh – Marburg virus entry inhibition. Marburg virus pseudotyped entry inhibition, cell reporter. Potency, µM (highest dose often 37.8 µM), actives largely listed as inhibitors. 1.8% of 300,000 active; calls by dose curve; tested in HEK293 cells
HCV inhibitor – inhibitors of hepatitis C virus infection; Huh7.5.1 HCVcc-Cre infection, luciferase reporter, 44 h; Potency, µM (titrated, usually from 41.8 µM), hits mostly inhibitors; 3.4% of 340,000 active; active means well fitted inhibition curve with a large enough effect; inconclusive means small, poorly fitted or top-dose-only effect, or another doubt; inactive means no such curve, though single readings can be large or run the other way
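After 44 h co-culture of compound, cells and HCVcc-Cre (~0.5 moi), substrate is added for 15 min at room temperature and luciferase measured over 15 sec. Cells were seeded at 1,000/well and pre-cultured 4 h.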
LASV entry inh – Lassa virus entry inhibition; AID 540256; Lassa virus pseudotype entry inhibition, cell reporter; 1.2% of 300,000 active; Potency, µM (highest dose often 37.9 µM), most hits filed as inhibitors; calls by dose curve; tested in HEK293 cells; further: nearly all actives have a fitted effect of over 50% in size
VACV mCherry inh – vaccinia inhibition (mCherry reporter). Vaccinia virus mCherry reporter infection, fluorescence. Potency, µM (series often up to 36.5 µM), hits mostly inhibitors. 0.63% of 310,000 active; calls by dose curve; tested in A549 cells; further: nearly all actives have a fitted effect of over 35% in size
FMDV inh – blocks foot and mouth disease virus; 1.2% of 410,000 active; FMDV antiviral cell-based qHTS; Potency, µM (doses to about 57.9 µM), actives largely listed as inhibitors; calls by dose curve; tested in HEK293T cells; further: read-out not given here; nearly all actives have a fitted effect of over 45% in size
Vaccinia Venus – inhibitors of vaccinia virus (Venus reporter); AID 720580; Vaccinia virus Venus reporter expression, fluorescence; Potency, µM (doses to about 36.5 µM), hits mostly inhibitors; 0.46% of 330,000 active; calls by dose curve; tested in A549 cells; further: nearly all actives have a fitted effect of over 30% in size
A number is an active result; 0 = inactive; ? = inconclusive; - = no result shown; ! = not confirmed by another sample; [ ] = remark or other dose. Most compounds without a hit are left out; they make up all but 5.3% or so of the library.

SMILES	Marburg entry inh	HCV inhibitor	LASV entry inh	VACV mCherry inh	FMDV inh	Vaccinia Venus
Cc1ccc(CNC(=O)CC2(CC3=NS(=O)(=O)c4ccccc4N3)CCCC2)cc1	-	11.2µM	-	0	0	0
CCC(=O)NC(c1ccc(C)cc1)c1cc(Cl)c2cccnc2c1O (configuration not stated)	-	-	-	-	0	-
CNc1ccccc1C(C)(C)c1cc(-c2cccc(Br)c2)no1	?	?	?	0	?	0
CO/N=C/c1ccc(N2CCN(C(=O)c3cccc(C(F)(F)F)c3)CC2)c([N+](=O)[O-])c1	?	?	0	-	?	-
CC(C)Oc1ccc(CNS(=O)(=O)c2ccc(-c3cc(C(F)(F)F)on3)s2)cc1	-	-	0	0	0	0
Cc1ccccc1Cn1ccc(NC(=O)CCSc2nc(-c3ccco3)cc(C(F)(F)F)n2)n1	1.1µM!	3.2µM	0	-	0	0
COc1cccc(OC)c1OCCNCC1COc2ccccc2O1 (configuration not stated)	12.6µM!	?	0	0	0	0
O=C(N/N=C/c1ccc(O)cc1)c1cc(-c2ccc3c(c2)OCO3)n[nH]1	7.9µM	?	?	?	0	0
Cc1ccc(NN2C(=O)C=CC2=O)cc1	0	0	0	0	0	0
O=C1[C@H]2[C@H]3[C@H](O)[C@H](O)C/C(=N\OCc4ccccc4)[C@@H]3CC[C@H]2C(=O)N1C[C@@H]1CCCO1	0	-	-	-	-	-
CCN(CC)CCNC(=S)NC(=O)c1cn(-c2ccccc2)nc1-c1ccc(OC)cc1	-	22µM	-	-	0	-
N#CC1=C(N)NC(SCc2ccc(Cl)cc2)=C(C#N)C12CCCCC2	11µM	?	?	-	0	?
Cc1ccc(-n2ncc(C(=O)Nc3c(Cl)cccc3Cl)c2C2CCNCC2)cc1	-	-	0	0	0	0
C=CCc1cc(Cl)ccc1OCCOCCNC(C)CC (configuration not stated)	11µM	?	?	0	0	0
Cc1ccc2nc(SCC(=O)N3CCOc4ccc(CN5C[C@@H](C)O[C@@H](C)C5)cc4C3)[nH]c2c1	-	-	-	0	0	0
S=c1[nH]nc(-c2ccccc2)n1/N=C/c1ccc(-c2ccccc2Cl)o1	0.71µM	0	0.82µM	?	0	0
COc1ccccc1NS(=O)(=O)c1cc(NC(=O)c2ccc(Cl)nc2)ccc1Cl	8.9µM	7.1µM	?	0	10µM	?
CC(C)CC(N)c1csc(Nc2ccccn2)n1 (configuration not stated)	-	-	-	?	0	?
Cc1ccc(CN2C3CCCC2CC(NC(=O)c2ccc(C)cc2)C3)cc1 (configuration not stated)	13µM	31.6µM	?	-	0	-
Cn1cnnc1SCc1ccc(C(=O)N=Nc2c(O)n(Cc3ccc(Cl)cc3)c3ccccc23)cc1	?	10µM	?	?	0	?
Cc1ccc2nc(N3CCN(S(=O)(=O)c4ccc(C)c(Cl)c4)CC3)c(C#N)cc2c1	4.6µM	0	?	-	0	-
COc1cc(/C=C2/SC(=S)N(CCC(=O)N3CCN(C)CC3)C2=O)cc(OC)c1OC	-	-	-	10µM	0	?
CCNc1sc(C(=O)c2cccs2)c(N)c1-c1nc2ccccc2s1	?	5µM	?	0	0	0
O=S(=O)(c1ccccc1)N1N=C(c2ccc(Br)cc2)CC1c1ccco1 (configuration not stated)	-	?	-	0[7.34 µM]	0	0[7.34 µM]
COc1ccc(C(=O)Nc2cc(C(=O)NCCc3ccccc3)ccc2Cl)cc1	0	8.9µM	0	0	-	0
SMILES	Marburg entry inh	HCV inhibitor	LASV entry inh	VACV mCherry inh	FMDV inh	Vaccinia Venus
C=CCN1C(=O)C2CCCCC2n2nnc(C(=O)OCC)c21 (configuration not stated)	0	-	-	-	-	-
COc1cc(OC)c(CN2CCCN(C)CC2)cc1Br	?	7.1µM	?	0	0	0
CCN(CC(=O)Nc1cc(Cl)ccc1C)C(=O)c1ccc2c(c1)NC(=O)C(C)S2 (configuration not stated)	0	?	0	?	?	0
COC(=O)c1cn(-c2ccccc2)nc1-c1ccc(OC)cc1	-	13µM	-	0	0	0
O=C(Nc1ccc([N+](=O)[O-])cc1)C(=O)Nc1cccc(C(=O)O)c1	-	0	-	-	10µM	-
Cc1ccc(S(=O)(=O)N2CCOCC2)cc1NC(=O)COc1ccccc1Cc1ccccc1	?	12.6µM	?	0	?	0
Cc1oc(-c2ccccc2NC(=O)c2ccccn2)nc1CNC(=O)c1ccc(Oc2ccccc2)o1	-	-	-	0	0	0
Cc1ccc2c(c1)sc(-c1ccc(N(C)C)cc1)[n+]2C	-	3.55µM	-	?	?	?
CC(C)n1ncc2c(C(=O)NCCc3ccc(S(N)(=O)=O)cc3)cc(C3CC3)nc21	?	0	?	0	0	0
Cc1ccc(NC(=O)CCCn2c3ccccc3c(=O)c3cc(C)ccc32)c(Br)c1	-	-	2.8µM	0[7.34 µM]	0	0[7.34 µM]
CCn1c(SCC(=O)N2CCCc3ccccc32)nnc1-c1cccs1	0	?	0	0	0	0
O=C(NCC(c1ccco1)N1CCCC1)c1ccc(Cl)c(S(=O)(=O)N2CCc3ccccc32)c1 (configuration not stated)	11µM	4.5µM	?	?	?	?
Cc1nn2c(NCCN3CCOCC3)c3c(nc2c1-c1ccccc1)CCCC3	?	?	0	0	0	0
